Assay: Plasmodium falciparum growth inhibition, primary screen, strain 3D7, DAPI fluorescence, 100 nL (AID 1184);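 also: parasites grown inside human red blood cells in medium with human serum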
Conditions: P. falciparum 3D7 growth, 3 d, higher = more signal
Compound `CCOC(=O)C[C@H]1[C@H](OC(=O)c2ccc(C(=O)c3ccccc3)cc2)[C@@H](NC(=O)c2ccc(-c3ccccc3)cc2)c2cc(OCCCO)ccc2N1C(=O)c1ccc2ccccc2n1` has a z-score of -1.04.
In the case of `CN(C)c1ccc(C(O)C2C=CC3C(=O)N(c4ccccc4)C(=O)C3N2Nc2ccccc2F)cc1` (configuration not stated), the z-score is reported as -0.0341.
`CCCCCN1CC=CC23O[C@@H]4C=CCOC(=O)[C@@H]4[C@H]2C(=O)N(CCCCCCO)[C@@H]3C1=O` (some centres not stated) gave a z-score of -0.658.
In the case of `C=C(COC)/C(=C/C[C@H](OC(=O)c1ccncc1)c1ccc(CO)o1)c1cc(C(=O)OC)ccc1OC`, the z-score is reported as 0.215.
Work on `Cn1cccc1C(O)C1C=CC2C(=O)NC(=O)C2N1Nc1ccccn1` (configuration not stated) yielded a z-score of -0.119.
Work on `CC(C)N1CC=CC23O[C@@H]4C=CCCOC(=O)C4[C@H]2C(=O)N(CCCCCCO)[C@@H]3C1=O` (some centres not stated) yielded a z-score of 0.0012.
For `O=C1c2ccccc2[C@@]2(Cc3ccccc3N(C3CC3)C2=O)[C@H](c2ccc(CO)cc2)N1Cc1ccccc1C(F)(F)F`, the z-score was -1.42.
`[N-]=[N+]=NCc1ccccc1C[C@]1(C(=O)NCc2ccccc2)N=C(c2ccc(OCCCO)cc2)O[C@H]1c1ccccc1N=[N+]=[N-]` gave a z-score of -2.52.
With `COc1ccc([Si](C)(C)[C@@H]2[C@@H](CC(=O)N3CCC[C@H]3CO)O[C@]3(C(=O)N(Cc4cccc(N5CCC5=O)c4)c4ccccc43)[C@H]2C)cc1` the z-score was -0.744.
In the case of `COc1ccc(CCNC(=O)[C@@H]2c3ccccc3C(=O)N(c3ccc(C)cn3)[C@H]2c2ccc(CO)cc2)cc1`, the z-score is reported as -0.183.
`O=C(CS)NCCCCCNC(=O)[C@@H]1C[C@@H]2C(=O)N[C@@H](Cc3ccccc3)C(=O)N2[C@@H]1c1ccc(O)cc1` gave a z-score of -0.14.
`C#C[C@@H](CC)O[Si](C#Cc1ccc(Oc2ccccc2)cc1)(C(C)C)C(C)C` showed a z-score of -0.968.
Work on `COCC(=C=CC[C@@H](O)c1ccccc1OCCO)CCO` yielded a z-score of -0.721.
`C=CCOC(=O)[C@H]1[C@@H]2C(=O)O[C@@H](c3ccccc3)[C@@H](c3ccccc3)N2[C@@H](c2ccc(OCCOC(=O)[C@H]3C[C@H]4C(=O)N5CCC[C@H]5C(=O)N4[C@H]3c3cccc(OCCO)c3)cc2)[C@]12C(=O)Nc1ccc(I)cc12` gave a z-score of -0.139.
In the case of `CC(C)(C)OC(=O)CC[C@]1(C(=O)NCc2ccccc2)N=C(c2ccc(OCCCO)cc2)O[C@H]1c1ccccc1`, the z-score is reported as -1.58.
For `COCCOC(=O)N1C(=O)[C@@]2(c3cc(C#Cc4ccc(OC)cc4)ccc31)[C@H](c1ccc(O)cc1)N1[C@H](c3ccccc3)[C@H](c3ccccc3)OC(=O)[C@H]1[C@@H]2C(N)=O`, the z-score was -0.687.
In the case of `C=CCN1C(=O)[C@]2(O[C@H](CCn3cc(CCO)nn3)[C@@H]([Si](C)(C)c3ccc(OC)cc3)[C@@H]2C)c2cc(N3CCOC3=O)ccc21`, the z-score is reported as -2.7.
For `O=C1O[C@@H](c2ccccc2)[C@@H](c2ccccc2)N2[C@@H](c3ccc(O)cc3)[C@]3(C(=O)Nc4ccccc43)[C@@H](C(=O)O)[C@H]12`, the z-score was -1.73.
`C=CCOC(=O)[C@H]1[C@@H]2C(=O)O[C@@H](c3ccccc3)[C@@H](c3ccccc3)N2[C@@H](c2ccc(OCCOC(=O)[C@H]3C[C@H]4C(=O)N[C@@H](Cc5ccccc5)C(=O)N4[C@H]3c3ccc(O)cc3)cc2)[C@]12C(=O)Nc1ccccc12` showed a z-score of -1.62.
`CC(C)C[C@@H]1NC(=O)[C@H]2C[C@@H](C(=O)NCCCCCCN(C)C)[C@@H](c3cccc(OCCO)c3)N2C1=O` gave a z-score of 0.063.
`C/C=C\[C@@H](NCc1ccccc1Br)[C@@H](O)Cc1ccccc1` gave a z-score of -1.64.
In the case of `C=C(/C(=C/C[C@H](OC(=O)c1ccncc1)c1ccc(OCCO)cc1)c1cnc2ccccc2c1)C(C)C`, the z-score is reported as -2.84.
`O=C(CS)NCCCCCNC(=O)[C@H]1C[C@H]2C(=O)N3CCC[C@H]3C(=O)N2[C@H]1c1cccc(OCCO)c1` showed a z-score of -0.718.
For `CCCCCN1CC=CC23O[C@@H]4C=CCOC(=O)[C@@H]4[C@H]2C(=O)N(C(CO)C(C)C)[C@@H]3C1=O` (some centres not stated), the z-score was -0.303.
Work on `Cc1ccc(S[C@]2(C(=O)NCC(F)(F)F)CC(=O)N(Cc3ccccc3Cl)[C@@H]2c2ccc(CO)cc2I)cc1` yielded a z-score of 0.115.
With `O=C1O[C@@H](c2ccccc2)[C@@H](c2ccccc2)N2[C@@H](c3ccc(OCCO)cc3)[C@]3(C(=O)Nc4ccccc43)[C@@H](C(=O)N3CCN(c4ncccn4)CC3)[C@H]12` the z-score was -2.11.
`CC(C)=C1C(=O)C(c2ccccc2)=C2CN3C(=O)N(CCc4ccccc4)C(=O)[C@]3(Cc3ccc(F)cc3)[C@H]21` gave a z-score of -0.418.

— PubChem BioAssay
